Assay results: PubChem BioAssay (NCI)
About 83,000 compounds went through this panel and 20% of them were active in at least one assay; those are over-represented in the sample as a whole.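 Single-dose data. Exposure time 48 hours. Values below 10 considered active.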 A number with no mark means an inactive call. Activity calls are given as the source filed them.

Columns and labels:
Assay in all cases: NCI-60 one-dose screen, 48 h (100 = growth as untreated, 0 = no growth, -100 = all killed)
Conditions in all cases: 10 µM unless noted
[1] = tested on: HCT-15 colon
[2] = tested on: HT29 colon
[3] = tested on: SNB-75 CNS
[4] = tested on: SNB-19 CNS
[5] = tested on: U251 CNS
[6] = tested on: PC-3 prostate
[7] = tested on: SK-MEL-5 melanoma
[8] = tested on: UACC-62 melanoma
[9] = tested on: LOX IMVI melanoma
[10] = tested on: SK-MEL-28 melanoma

| Compound | growth [1] | growth [2] | growth [3] | growth [4] | growth [5] | growth [6] | growth [7] | growth [8] | growth [9] | growth [10] |
| --- | --- | --- | --- | --- | --- | --- | --- | --- | --- | --- |
| Nc1ncnc2c1C(c1ccc(Br)cc1)c1sc3c(F)cccc3c1O2 (stereo not given) | 97.1% | 100% | 83.7% | 110% | 98% | 87.4% | 96.2% | 80.1% | 82.9% | 119% |
| Nc1ncnc2c1C(c1ccccc1)c1ccc3ccccc3c1O2 (stereo not given) | 96.5% | 92.5% | 64.7% | 80.7% | 86.4% | 70.5% | 77.7% | 68.5% | 72.1% | 103% |
| COC(=O)/C=C1/SC(=Nc2ccc(C(F)(F)F)cc2)N(CCc2c[nH]c3ccc(O)cc23)C1=O | 3.12% (active) | -49.9% (active) | -3.46% (active) | -2.49% (active) | -37.7% (active) | -33.8% (active) | -61.9% (active) | -53.6% (active) | -60% (active) | -29.5% (active) |
| O=C(Nc1ccc(Oc2cccc(Cl)c2)c(Cl)c1)c1cccnc1 | 36.8% | 8.57% (active) | -23.2% (active) | 41.3% | 23.9% | 14.9% | 14.5% | 37.6% | 51.7% | 63.8% |
| COc1cc2c(cc1OCCCN1CCN(CCCOc3cc4c(cc3OC)C(=O)N3CC(F)(F)C[C@H]3C=N4)CC1)N=C[C@@H]1CC(F)(F)CN1C2=O | 101% | 60.1% | 2.55% (active) | 47.2% | 7.49% (active) | 68.5% | 20.6% | 76.2% | 12% | 99.3% |
| C=C(C)[C@@H]1CC[C@]2(C(=O)O)CC[C@]3(C)[C@H](CC[C@@H]4[C@@]5(C)CCC(NC(=O)c6cccc(OC(C)=O)c6OC(C)=O)C(C)(C)[C@@H]5CC[C@]43C)[C@@H]12 (stereo not given in full) | 6.94% (active) | 8.01% (active) | 12.5% | 26% | 9.78% (active) | 17.6% | -81.7% (active) | -38.3% (active) | -74.1% (active) | 12% |
| CCCCCCCC[C@@H]1N[C@@H](C(=O)OC)Cc2c1[nH]c1ccccc21 | 94.2% | 111% | 81.6% | 96.6% | 91.5% | 94.6% | 97.3% | 69.1% | 93.1% | 94.2% |
| N=C(N)c1ccc(-c2ccc(-c3ccc(Cl)c(Cl)c3)s2)nc1 | -71.9% (active) | 5.19% (active) | 84.8% | 11.7% | -55.7% (active) | -16.9% (active) | 91.3% | 81% | -88.6% (active) | 107% |
| COc1cc2oc(-c3cccc(NC(=O)c4ccccc4)c3)cc(=O)c2c(OC)c1OC | 65.2% | 77.1% | 77.4% | 91.4% | 83.7% | 53.1% | 63.2% | 66.8% | 61.7% | 73.2% |
| O=C(Nc1nc2cc(C(=O)N3CCN(C(c4ccccc4)c4ccccc4)CC3)ccc2o1)c1ccc(NC2CCCCC2)c([N+](=O)[O-])c1 | 35.1% | 62.2% | 71.7% | 48.3% | 32.5% | 53.9% | 49.7% | 45.8% | 45.5% | 66.5% |
| COc1cc(OCc2cccc(Br)c2C)cc(OC)c1C=O | 80.6% | 75% | 90.2% | 91.8% | 87% | 79.6% | 91.9% | 36.5% | 90.1% | 99.5% |
| CCCCCN1C(=O)/C(=c2\sc3n(c2=O)C2C(NN=3)N(CC)C(=O)N2CC)c2ccccc21 (stereo not given) | 1.05% (active) | -57.1% (active) | -51.5% (active) | -1.3% (active) | -83.4% (active) | -20.2% (active) | 16.8% | 10.7% | -43.5% (active) | 19.2% |
